Many of the other results were omitted from the sample, so hits are more common in it than they were.
TcdB GH inh: TcdB glycohydrolase inhibition; actives 0.24% (n = 350,000); TcdB glycohydrolase enzymatic assay, plate reader; inhibition, % at 9.99 µM; AID 652162; in the data active means inhibition above about 10%
BoNT-A LC inh2: BoNT A light chain protease inhibition; multiplex microsphere protease substrate cleavage, flow cytometry; inhibition, % at 10 µM; actives 0.17% (n = 360,000); AID 588499; further: plate controls were buffer without enzyme for full effect and enzyme alone for no effect
BoNT-F LC inh: BoNT F light chain protease inhibition. Multiplex microsphere protease cleavage assay, flow cytometry. inhibition, % at 10 µM. actives 0.22% (n = 360,000); in the data active means inhibition above about 35%, passing the limit was not always enough; inconclusive means no clear call, values can overlap the other calls; further: plate controls were buffer without enzyme for full effect and enzyme alone for no effect
Autofluor counter: compound fluorescence in toxin protease inhibitor counterscreen | compound autofluorescence counterscreen, microsphere flow cytometry; active compounds read high | fluorescence intensity (no concentration beside the values) | actives 3.1% (n = 360,000); in the data active means fluorescence intensity above about 16000; inconclusive means no clear call, values can overlap the other calls
Anthrax LF inh2: anthrax lethal factor protease inhibition. multiplex microsphere protease cleavage assay, LF. inhibition, % at 10 µM. AID 588501. actives 0.12% (n = 360,000); further: plate controls were buffer without enzyme for full effect and enzyme alone for no effect
Target sequence (P15917 whole entry, looked up): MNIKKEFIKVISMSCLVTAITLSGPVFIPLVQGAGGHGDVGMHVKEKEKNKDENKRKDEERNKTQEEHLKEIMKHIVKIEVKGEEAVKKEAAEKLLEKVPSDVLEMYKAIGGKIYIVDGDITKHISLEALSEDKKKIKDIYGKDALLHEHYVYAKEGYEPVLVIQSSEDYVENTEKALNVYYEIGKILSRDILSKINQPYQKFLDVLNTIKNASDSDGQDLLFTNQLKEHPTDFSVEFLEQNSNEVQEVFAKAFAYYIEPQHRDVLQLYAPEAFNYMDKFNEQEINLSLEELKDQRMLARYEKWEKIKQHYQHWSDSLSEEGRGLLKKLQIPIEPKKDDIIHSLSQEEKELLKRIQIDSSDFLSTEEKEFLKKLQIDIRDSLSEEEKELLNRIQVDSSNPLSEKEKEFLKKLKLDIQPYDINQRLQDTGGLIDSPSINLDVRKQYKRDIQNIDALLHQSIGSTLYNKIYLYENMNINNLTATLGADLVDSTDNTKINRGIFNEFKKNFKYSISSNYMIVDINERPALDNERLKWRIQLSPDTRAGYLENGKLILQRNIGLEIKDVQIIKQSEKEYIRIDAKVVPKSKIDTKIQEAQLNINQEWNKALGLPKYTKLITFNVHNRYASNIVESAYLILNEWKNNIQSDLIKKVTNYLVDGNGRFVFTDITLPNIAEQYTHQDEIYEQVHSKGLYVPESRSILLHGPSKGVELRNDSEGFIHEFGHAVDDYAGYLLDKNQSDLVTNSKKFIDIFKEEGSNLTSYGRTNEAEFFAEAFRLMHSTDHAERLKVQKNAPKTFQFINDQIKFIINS
* hit, by the source's call. Unless noted, no stated cut-off is given here; in the data, active means inhibition above about 30%; inconclusive means no clear call, values can overlap the other calls; inactive means below that.

What do the screens show for `Cc1cc(C(=O)Nc2cccc3c2O[C@H](CN(C)Cc2ccccc2)[C@@H](C)CN([C@H](C)CO)C3=O)n(C)n1`?
TcdB GH inh: -0.1

How did Cc1cc(S(=O)(=O)Nc2ccc3ccccc3c2)c(C)s1 do in these assays?
TcdB GH inh: 0.7; BoNT-A LC inh2: 4.6; BoNT-F LC inh: 2.2; Autofluor counter: 19290*; Anthrax LF inh2: -4.5

What do the screens show for `CCCNC(=O)N1CCC2(CC1)CN(C(=O)CN1CCOCC1)[C@@H](CO)c1[nH]c3cc(OC)ccc3c12`?
TcdB GH inh: -5.9

Results for CCC(CO)[n+]1c(C)cc(/C=C2\Sc3ccccc3N2Cc2ccccc2)cc1C (stereo unspecified) ?
TcdB GH inh: 22.3*; BoNT-A LC inh2: 39.8*; BoNT-F LC inh: 4.1; Autofluor counter: 10304; Anthrax LF inh2: 36.3*

What do the screens show for `O=C1Nc2ccccc2CCC1Sc1nnc(-c2ccc(Cl)cc2)s1` (stereo unspecified)?
BoNT-A LC inh2: -2.6; BoNT-F LC inh: -4.5; Autofluor counter: 24726*; Anthrax LF inh2: -2.2

How did COC(=O)C1=C(C)N(C)C(=O)NC1c1cc(Cl)c(O)c(OC)c1 (stereo unspecified) do in these assays?
TcdB GH inh: -2.4; BoNT-A LC inh2: 0.2; BoNT-F LC inh: -0.5; Autofluor counter: 5831; Anthrax LF inh2: -4.2

Results for O=C(C[C@@H]1CC[C@H]2[C@@H](COC[C@@H](O)CN2C(=O)Nc2ccc(F)cc2)O1)NC1Cc2ccccc2C1 ?
TcdB GH inh: -0.2

How did C[C@H]1CN([C@@H](C)CO)C(=O)c2cc(C#CC3CC3)cnc2O[C@H]1CN(C)S(=O)(=O)c1cccc(F)c1 do in these assays?
TcdB GH inh: 0.3

How did CC(C)C(C)(C#N)NC(=O)CSc1nc(C2CCCCC2)n(-c2ccccc2)n1 (stereo unspecified) do in these assays?
BoNT-A LC inh2: 3.3; BoNT-F LC inh: 37.5*; Autofluor counter: 2368; Anthrax LF inh2: -1.3

How did O=C(C[C@H]1C[C@H]2c3cc(NC(=O)Nc4ccc(C(F)(F)F)cc4)ccc3O[C@H]2[C@H](CO)O1)NCC1CC1 do in these assays?
TcdB GH inh: -0.3

Results for CCn1c(SCc2nc3ccccc3[nH]2)nnc1-c1ccc(OC)cc1 ?
BoNT-A LC inh2: -3.1; BoNT-F LC inh: -3.4; Autofluor counter: 23993*; Anthrax LF inh2: 0.5

What do the screens show for `COC(=O)COC(=O)c1ccc(-n2nnnc2SC)cc1`?
BoNT-A LC inh2: 0.9; BoNT-F LC inh: 5.7; Autofluor counter: 22577*; Anthrax LF inh2: -2.3

What do the screens show for `Cc1cccc(CC(=O)NCCn2c(C)cc3ccccc32)c1`?
TcdB GH inh: 1.8; BoNT-A LC inh2: 88.9*; BoNT-F LC inh: -58.4; Autofluor counter: 1493; Anthrax LF inh2: -20.1

How did COc1ccc(N(C(=O)C(C)C)S(=O)(=O)c2ccc(Cl)cc2)cc1 do in these assays?
BoNT-A LC inh2: 0.2; BoNT-F LC inh: 2.5; Autofluor counter: 16342*; Anthrax LF inh2: -1.7

What do the screens show for `Cc1oc(-c2ccc3c(c2)OCCO3)cc1C(=O)O`?
BoNT-A LC inh2: 0.1; BoNT-F LC inh: -1.0; Autofluor counter: 9609; Anthrax LF inh2: -0.2

Results for C[C@@H]1CN([C@H](C)CO)C(=O)c2cc(/C=C/c3ccccc3)cnc2O[C@@H]1CN(C)C(=O)c1cnccn1 ?
TcdB GH inh: 1.3

How did CNC[C@H]1OCCCC[C@@H](C)Oc2ccc(NS(=O)(=O)c3cccs3)cc2C(=O)N([C@@H](C)CO)C[C@H]1C do in these assays?
TcdB GH inh: -0.1

What do the screens show for `C[C@H](CO)N1C[C@H](C)[C@@H](CN(C)C(=O)Nc2ccccc2)Oc2ccc(NC(=O)Nc3cccc4ccccc34)cc2CC1=O`?
TcdB GH inh: 0.4

Results for O=Cc1ccc(N2N=C(c3ccccc3)CC2c2ccccc2)cc1 (stereo unspecified) ?
TcdB GH inh: 0.9; BoNT-A LC inh2: 41.5*; BoNT-F LC inh: 53.1*; Autofluor counter: 4507; Anthrax LF inh2: 2.4

Results for O=C(NNC(=S)NCc1ccccc1)c1cccnc1 ?
TcdB GH inh: -0.2; BoNT-A LC inh2: 1.7; BoNT-F LC inh: 1.6; Autofluor counter: 5709; Anthrax LF inh2: -1.1

What do the screens show for `Cc1noc(C)c1C(=O)Nc1sc(C)c(-c2ccccc2)c1C#N`?
BoNT-A LC inh2: inconclusive; BoNT-F LC inh: 2.7; Autofluor counter: 22924*; Anthrax LF inh2: -1.9

What do the screens show for `CCn1c(SCC(=O)N/N=C/C=C\c2ccccc2[N+](=O)[O-])nc2ccccc21`?
BoNT-A LC inh2: inconclusive; BoNT-F LC inh: -1.8; Autofluor counter: 22694*; Anthrax LF inh2: 1.2

What do the screens show for `CCSc1ccc([C@@H]2[C@@H]3C(=O)N(CC)C(=O)[C@@H]3[C@]3(C(=O)OC)CCCCN23)cc1`?
TcdB GH inh: 1.4; BoNT-A LC inh2: 0.2; BoNT-F LC inh: -11.1; Autofluor counter: 3027; Anthrax LF inh2: -1.2

What do the screens show for `O=C1C=C(Nc2ccc(O)cc2)CC(c2ccco2)C1` (stereo unspecified)?
BoNT-A LC inh2: inconclusive; BoNT-F LC inh: -9.3; Autofluor counter: 23693*; Anthrax LF inh2: -3.8
